Measured values published in PubChem BioAssay AID1832 (Broad Institute, 2009).
The whole screen tested about 300,000 compounds, of which about 1,100 (0.37%) were called active.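 How the source made its calls: active means inhibition past about -25% in most replicates, and total fluorescence under double the plate's negative control median (limit read from the data); inconclusive means replicates evenly split on the limit, or fluorescence at least double controls; inactive means too little inhibition in most replicates.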 For the sample, actives were picked, then their nearest neighbours and some compounds at random.

Target: Zinc finger protein mex-5 (Caenorhabditis elegans) (UniProt Q9XUB2)
Sequence (Q9XUB2 whole entry, looked up): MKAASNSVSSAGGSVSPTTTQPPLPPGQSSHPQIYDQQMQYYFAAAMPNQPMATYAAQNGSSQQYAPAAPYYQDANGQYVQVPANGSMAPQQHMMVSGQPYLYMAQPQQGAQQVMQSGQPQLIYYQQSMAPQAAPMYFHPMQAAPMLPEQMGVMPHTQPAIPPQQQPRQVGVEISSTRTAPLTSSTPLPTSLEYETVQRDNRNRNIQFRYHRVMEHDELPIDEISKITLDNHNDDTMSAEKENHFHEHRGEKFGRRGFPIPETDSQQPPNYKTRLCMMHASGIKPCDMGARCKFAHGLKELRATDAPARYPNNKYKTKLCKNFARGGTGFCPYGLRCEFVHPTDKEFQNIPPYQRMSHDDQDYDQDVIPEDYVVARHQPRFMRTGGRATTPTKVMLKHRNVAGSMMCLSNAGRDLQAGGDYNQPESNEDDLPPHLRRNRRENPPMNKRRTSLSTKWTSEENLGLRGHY
Test: MEX-5 zinc finger RNA-binding disruptors – biochemical, C. elegans, fluorescence polarization, MLPCN library, primary screen (AID 1832);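 further: 0% = DMSO and -100% = 5 µM competing unlabeled TCR2 RNA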
Conditions: MEX-5/FITC-TCR2 RNA binding, at 10 µM, stronger effect = lower value

`C[C@@H](C(=O)Nc1ccc2ccccc2c1)[C@@H]1C[C@@]1(C)[C@@H](NC(=O)c1cccnc1)c1ccccc1` was tested. Which activity score (negative = inhibition of binding) did it give?
The activity score (negative = inhibition of binding) was 2.99% (inactive).

With `COc1ccc(C(=O)OCC(=O)NCC2CCCO2)cc1[N+](=O)[O-]` (stereo not given) as the molecule, how does the activity score (negative = inhibition of binding) read?
Its activity score (negative = inhibition of binding) is 0.621% (inactive).

With `COc1ccc(CNc2nc3c(c(=O)[nH]c(=O)n3C)n2Cc2ccccc2)cc1` as the molecule, how does the activity score (negative = inhibition of binding) read?
The activity score (negative = inhibition of binding) was -0.659% (inactive).

`CCN1C(=O)c2cccc3c(N)ccc1c23` was tested. Which activity score (negative = inhibition of binding) did it give?
Its activity score (negative = inhibition of binding) is 1.15% (inactive).

How did the activity score (negative = inhibition of binding) turn out when `O=C(N/N=C/c1ccc([N+](=O)[O-])o1)c1cn(-c2ccccc2)nc1-c1ccc(F)cc1` was run?
The activity score (negative = inhibition of binding) was -3.11% (inactive).

With `COc1ccc(-c2nc(CS(=O)CC(=O)NCc3ccccc3)c(C)o2)cc1OC` (stereo not given) as the molecule, how does the activity score (negative = inhibition of binding) read?
The activity score (negative = inhibition of binding) was 2.34% (inactive).

With `Cc1cc(NC(=O)Nc2ccccc2[N+](=O)[O-])no1` as the molecule, how does the activity score (negative = inhibition of binding) read?
Its activity score (negative = inhibition of binding) is 0.456% (inactive).

How did the activity score (negative = inhibition of binding) turn out when `Cc1cc(C)nc(N/N=C/c2ccc([N+](=O)[O-])o2)n1` was run?
Its activity score (negative = inhibition of binding) is -9.59% (inactive).

With `Cc1ccoc1C(=O)Nc1cccc(Oc2ccccc2)c1` as the molecule, how does the activity score (negative = inhibition of binding) read?
The activity score (negative = inhibition of binding) was -2.34% (inactive).

How did the activity score (negative = inhibition of binding) turn out when `COc1ccc(NS(=O)(=O)c2cccc3nsnc23)cc1Cl` was run?
Its activity score (negative = inhibition of binding) is 1.95% (inactive).

With `COC(=O)C1=C[C@@H](C(=O)OC)[C@@H]2C3=C(C(=O)[C@]2(C)NC(=O)c2ccccc2)[C@H](C)n2c(=O)n(C)c(=O)n2[C@@H]3C1` as the molecule, how does the activity score (negative = inhibition of binding) read?
The activity score (negative = inhibition of binding) was 0.374% (inactive).

How did the activity score (negative = inhibition of binding) turn out when `COc1ccc(CC(=O)Nc2c(C(N)=O)oc3ccccc23)cc1` was run?
The activity score (negative = inhibition of binding) was 0.725% (inactive).

With `O=C(N/N=C/c1ccc([N+](=O)[O-])cc1)C(=O)N1CCCC1` as the molecule, how does the activity score (negative = inhibition of binding) read?
Its activity score (negative = inhibition of binding) is -0.216% (inactive).

How did the activity score (negative = inhibition of binding) turn out when `NC(=O)Cc1ccc2sc(-c3ccccc3)nc2c1` was run?
The activity score (negative = inhibition of binding) was -1.64% (inactive).

`CCCn1nc(C(=O)Nc2ccc3nc(C)sc3c2)c2ccccc2c1=O` was tested. Which activity score (negative = inhibition of binding) did it give?
Its activity score (negative = inhibition of binding) is -34.8% (active).

How did the activity score (negative = inhibition of binding) turn out when `Brc1ccc(C2=CC(c3ccco3)n3ncnc3N2)cc1` (stereo not given) was run?
The activity score (negative = inhibition of binding) was -46.2% (active).

For `Cc1cc(=O)n2nc(N3CCCC(C(=O)NCc4cccc(Cl)c4)C3)sc2n1` (stereo not given), which activity score (negative = inhibition of binding) is on record?
Its activity score (negative = inhibition of binding) is 0.58% (inactive).

Which activity score (negative = inhibition of binding) does the source give for `Cc1ccc(Cn2c(=N)c(S(=O)(=O)c3ccc(C)cc3)cc3c(=O)n4ccccc4nc32)cc1` here?
Its activity score (negative = inhibition of binding) is 6.5% (inactive).

For `O=C(/C=C/c1ccc([N+](=O)[O-])o1)NNC(=O)c1ccc(F)cc1`, which activity score (negative = inhibition of binding) is on record?
The activity score (negative = inhibition of binding) was -26.8% (active).

For `COc1cccc(NC(=O)CS(=O)(=O)c2cn(CC(=O)N3CCOCC3)c3ccccc23)c1`, which activity score (negative = inhibition of binding) is on record?
The activity score (negative = inhibition of binding) was -1.81% (inactive).

Which activity score (negative = inhibition of binding) does the source give for `COc1ccc(NC(=O)CN(C)C(=O)c2n[nH]c3ccccc23)cc1` here?
The activity score (negative = inhibition of binding) was -3.49% (inactive).

Which activity score (negative = inhibition of binding) does the source give for `CC(Cc1ccccc1)C(=O)N(C)Cc1ccccc1` (stereo not given) here?
The activity score (negative = inhibition of binding) was 2.02% (inactive).

For `CCCCN(CC)CCCNC(=O)c1ccc(CSc2nc3ccncc3[nH]2)cc1`, which activity score (negative = inhibition of binding) is on record?
The activity score (negative = inhibition of binding) was 1.01% (inactive).

How did the activity score (negative = inhibition of binding) turn out when `Fc1ccc(/C=N/Nc2nc(-c3cccnc3)nc3ccccc23)cc1` was run?
The activity score (negative = inhibition of binding) was 4.03% (inactive).

For `O=C(O)CCn1cc(/C=C/C(=O)c2ccc(Cl)cc2)c(-c2cccc(Br)c2)n1`, which activity score (negative = inhibition of binding) is on record?
Its activity score (negative = inhibition of binding) is -3.47% (inactive).
